The source of these data is PubChem BioAssay (NCI).

What all share (test): NCI-60 one-dose screen, 48 h (100 = growth as untreated, 0 = no growth, -100 = all killed)
Details in all cases: 10 µM unless noted

Experiment [1] deals with T-47D breast.
The test system of experiment [2] is BT-549 breast.
The test system of experiment [3] is MDA-MB-435 melanoma.
Experiment [4] concerns SW-620 colon.
The test system of experiment [5] is MCF7 breast.
Experiment [6] concerns HCT-116 colon.
In experiment [7] the test system is HCC-2998 colon.
Experiment [8] relates to KM12 colon.

This is part of a sample that, as a whole, favours compounds with a hit. Of some 83,000 tested, about 20% had one in any assay.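 Single-concentration screen, 48 h exposure, 96-well plates. Endpoint: percent growth. Below 10 = active.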 A number with no mark means an inactive call. Activity calls are given as the source filed them.

For the molecule `CCCCc1nc2c(N)nc3ccccc3c2n1Cc1ccc(OC)cc1`, the growth in experiment [1] was 65.3%; in experiment [2], 72%; in experiment [3], 84%; in experiment [4], 68.6%; in experiment [5] it was 59.7%; in experiment [6], 32.5%. For the same molecule, the growth in experiment [7] is 85.5%; in experiment [8], 83.1%.

As to `CSc1ccc(/C(=N/N=C(N)N)c2ccc(F)cc2)cc1`, the growth is 58.1% in experiment [1]; 16.2% in experiment [2]; 10.6% in experiment [3]; 22.2% in experiment [4]; 5.11% (active) in experiment [5]; 6.25% (active) in experiment [6]. In addition, the figures for the growth in experiment [7] and in experiment [8] were -14.1% (active) and 9.6% (active), respectively.

For the molecule `COC(=O)CNC(=O)c1cccc(-c2cc(=O)c3c(OC)c(OC)c(OC)cc3o2)c1`, the growth in experiment [1] is 107%; in experiment [2], 102%; in experiment [3] it was 107%; in experiment [4], 100%; in experiment [5], 89.2%; in experiment [6] it was 101%. Further, the growth in experiment [7] was 100%; in experiment [8] it was 103%.

Consider `COc1ccc(-c2c(C(N)=O)c(N)n(Cc3nc4ccccc4[nH]3)c(=O)c2C#N)c(OC)c1`, for which the growth in experiment [1] was 89.6%; in experiment [2] it was 105%; in experiment [3] it was 109%; in experiment [4], 105%; in experiment [5], 76.5%; in experiment [6], 104%. The growth in experiment [7] is 110%; in experiment [8], 99.8%.

As for `O=C(N/N=C/c1cc2ccccc2nc1Cl)c1cc(-c2nc3ccccc3[nH]2)nc2ccccc12`, the growth is 67.5% in experiment [1]; 85.9% in experiment [2]; 101% in experiment [3]; 101% in experiment [4]; 89.7% in experiment [5]; 98.8% in experiment [6]. Moreover, the growth in experiment [7] is 104%; in experiment [8], 97.2%.

With `COc1cc2c3c(cc4c5c(ccc4c3c1OC)OCO5)N(CCN(C)C)C2=O`, the growth is -5.03% (active) in experiment [1]; -6.3% (active) in experiment [2]; -18.5% (active) in experiment [3]; 7.13% (active) in experiment [4]; 0.153% (active) in experiment [5]; -12.2% (active) in experiment [6]. Moreover, the growth in experiment [7] is -45.3% (active); in experiment [8], 8.95% (active).

As to `CNC(=O)c1cc(N2CCc3cc(NC(=O)Nc4ccc(N5CCN(C)CC5)c(C(F)(F)F)c4)ccc32)ccn1`, the growth was 81.4% in experiment [1]; 84.9% in experiment [2]; 82.3% in experiment [3]; 3.68% (active) in experiment [4]; -2.1% (active) in experiment [5]; -47.2% (active) in experiment [6]. For the same molecule, the growth in experiment [7] was 84.9%; in experiment [8], 29.5%.

Consider `Cc1ccc(/C(N)=N/C(N)=N/c2nc3ccccc3s2)cc1`, for which the growth in experiment [1] is 80.9%; in experiment [2] it was 102%; in experiment [3], 103%; in experiment [4] it was 107%; in experiment [5] it was 74%; in experiment [6], 86%. Further, the growth in experiment [7] is 104%; in experiment [8], 64.1%.

Regarding `O=C(/C=C/c1ccc(Cl)c(Cl)c1)Nc1ncc(Cc2ccc(Cl)c(Cl)c2)s1`, the growth in experiment [1] was 24.6%; in experiment [2], 47.4%; in experiment [3] it was 26.9%; in experiment [4], 33.3%; in experiment [5] it was 28.7%; in experiment [6], 26.6%. Further, the growth in experiment [7] was 41.2%; in experiment [8], 13.3%.

With `COC(=O)CCSC1=C(C)C(=O)c2ccccc2C1=O`, the growth in experiment [1] was 43.5%; in experiment [2] it was 88.8%; in experiment [3] it was 106%; in experiment [4], 96.3%; in experiment [5] it was 73.3%; in experiment [6], 91.5%. Also, the growth in experiment [7] was 111%; in experiment [8], 82.7%.

`CN1CCN(Cc2ccc(NC(=O)c3cncc(C#Cc4cnc5ccc(NCCO)nn45)c3)cc2C(F)(F)F)CC1`: the growth was 21.5% in experiment [1]; -32.2% (active) in experiment [2]; -6.87% (active) in experiment [3]; -13.2% (active) in experiment [4]; -43.5% (active) in experiment [5]; 0.878% (active) in experiment [6]. Besides, the results for the growth in experiment [7] and in experiment [8] were -8.28% (active) and -4.28% (active), respectively.

For the molecule `N#Cc1c(-c2cccs2)cc(-c2cnccn2)nc1SCC(=O)N/N=C/c1ccc(Cl)cc1`, the growth in experiment [1] was 93.8%; in experiment [2], 107%; in experiment [3] it was 103%; in experiment [4] it was 93.1%; in experiment [5] it was 84.6%; in experiment [6], 57.8%. Besides, the values for the growth in experiment [7] and in experiment [8] were 119% and 96.5%, respectively.

Regarding `CC(=O)N1N=C(c2cc3ccccc3oc2=O)CC1c1cn(-c2ccccc2)nc1-c1ccc(C)cc1` (configuration not stated), the growth in experiment [1] was 96.4%; in experiment [2], 117%; in experiment [3], 102%; in experiment [4] it was 98.8%; in experiment [5], 90.8%; in experiment [6], 92.1%. Moreover, the results for the growth in experiment [7] and in experiment [8] were 106% and 98.6%, respectively.

As for `COc1ccc(N2CCN(C3=C(Cl)C(=O)c4ncccc4C3=O)CC2)cc1`, the growth in experiment [1] was -53.3% (active); in experiment [2] it was 111%; in experiment [3], -59.9% (active); in experiment [4], -4.75% (active); in experiment [5], -27.6% (active); in experiment [6] it was -59.7% (active). Moreover, the growth in experiment [7] was 107%; in experiment [8], 95.7%.

On to `CC(=O)Nc1ccccc1-c1nc2ccccc2s1`, for which the growth in experiment [1] is 99.3%; in experiment [2] it was 102%; in experiment [3] it was 98.8%; in experiment [4] it was 107%; in experiment [5], 97.6%; in experiment [6], 95.3%. Further, the growth in experiment [7] was 99.7%; in experiment [8] it was 105%.

As for `C1=CC(c2nn3c(-c4ccccc4)nnc3s2)=Cc2ccccc2O1`, the growth was 19.7% in experiment [1]; 77.9% in experiment [2]; 46.7% in experiment [3]; 16.6% in experiment [4]; 30.7% in experiment [5]; 41.1% in experiment [6]. For the same molecule, the growth was 97% in experiment [7] and 85.5% in experiment [8].

With `O=C(Nc1ccc(Cl)c(C(F)(F)F)c1)Nc1ccc2oc(=O)ccc2c1`, the growth was 8.73% (active) in experiment [1]; 78.7% in experiment [2]; 50.3% in experiment [3]; 37.3% in experiment [4]; 11.9% in experiment [5]; 15.7% in experiment [6]. The results for the growth in experiment [7] and in experiment [8] were 29.2% and 19.6%, respectively.

Take `Cc1ccc(Nc2nc(SC(C)C)nc(-c3ccccc3)c2C#N)cc1`: the growth in experiment [1] is 88.4%; in experiment [2] it was 79.6%; in experiment [3], 102%; in experiment [4] it was 89.2%; in experiment [5], 92.3%; in experiment [6], 92.1%. Besides, the growth in experiment [7] is 88.2%; in experiment [8] it was 96.1%.

As to `CC(C)(O)c1cncc(-c2ccc3ncc(C#N)c(N4CCc5cc(F)c(Cl)cc54)c3c2)c1`, the growth in experiment [1] is 2.88% (active); in experiment [2] it was 2.34% (active); in experiment [3] it was 17.9%; in experiment [4], 26.6%; in experiment [5], 8.93% (active); in experiment [7] it was 18.7%. In experiment [8], the growth was 34.3%.

As for `CN1c2ccccc2Sc2cc(/C=N/Nc3ccnc4cc(Cl)ccc34)ccc21`, the growth is 87.4% in experiment [1]; 99% in experiment [2]; 62.9% in experiment [3]; 84.8% in experiment [4]; 49.4% in experiment [5]; 110% in experiment [7]. Also, the growth in experiment [8] is 86.8%.

For the molecule `COc1ccc(NC2=C(Br)C(=O)C(C)=C(C)C2=O)cc1OC`, the growth in experiment [1] was -8.45% (active); in experiment [2], 112%; in experiment [3], 102%; in experiment [4], 107%; in experiment [5] it was 72.1%; in experiment [7], 102%. Also, in experiment [8], the growth was 59.2%.

On to `NCCNC(=O)c1cccc(COc2ccccc2NC(=O)c2cc(Cl)c(Cl)[nH]2)c1`, for which the growth is 89.2% in experiment [1]; 105% in experiment [2]; 101% in experiment [3]; 111% in experiment [4]; 77.7% in experiment [5]; 86.1% in experiment [6]. For the same molecule, the growth in experiment [7] is 106%; in experiment [8], 101%.

Regarding `Brc1ccc(-c2cc(-c3ccc4c(c3)OC=CO4)n[nH]2)s1`, the growth in experiment [1] was 48.5%; in experiment [2], 91.3%; in experiment [3], 15.3%; in experiment [4], 79.1%; in experiment [5] it was 20.7%; in experiment [7] it was 84.5%. The growth in experiment [8] was 58.6%.

For the molecule `Cc1ccc(CSC2=C(Cl)CN(c3ccc(Cl)cc3)C2=O)cc1`, the growth in experiment [1] was 96.5%; in experiment [2] it was 110%; in experiment [3] it was 103%; in experiment [4] it was 108%; in experiment [5], 79.1%; in experiment [6], 98.5%. In addition, the growth in experiment [7] is 105%; in experiment [8], 106%.

As to `COC(=O)[C@@H](Cc1c[nH]c2ccccc12)NC(=O)CCCCOc1cc(O)c2c(=O)cc(-c3ccccc3)oc2c1`, the growth in experiment [1] was 59.7%; in experiment [2], 90.7%; in experiment [3], 91.6%; in experiment [4], 95.8%; in experiment [5], 94.9%; in experiment [6], 92.1%. For the same molecule, the growth in experiment [7] was 96.5%; in experiment [8], 95.3%.

On to `CC(=O)c1c([Si](C)(C)C)c2cc(C#N)ccn2c1C(=O)c1ccc(Br)cc1`, for which the growth in experiment [1] was 73.8%; in experiment [2] it was 97.5%; in experiment [3], 92.5%; in experiment [4] it was 87.2%; in experiment [5], 82.5%; in experiment [6], 56%. For the same molecule, the growth is 89.9% in experiment [7] and 88.3% in experiment [8].

On to `C#CCOc1ccc(-c2csc(NC(=O)C=C)n2)cc1NS(=O)(=O)c1cccc2c(N(C)C)cccc12`, for which the growth in experiment [1] was 60.7%; in experiment [2], 58.6%; in experiment [3], 14.7%; in experiment [4], 10.3%; in experiment [5] it was 4.46% (active); in experiment [6], -72.2% (active). For the same molecule, the growth in experiment [7] is 78.4%; in experiment [8], 63.1%.

For `C[C@H](Nc1ncnc2ccc(-c3cnc(Cl)c(NS(C)(=O)=O)c3)cc12)c1ccccc1`, the growth in experiment [1] was -53.2% (active); in experiment [2], -61.5% (active); in experiment [3], -40% (active); in experiment [4] it was 1.48% (active); in experiment [5], 2.5% (active); in experiment [7], -77.3% (active). Also, in experiment [8], the growth is -79% (active).

With `O=C(CCCCCCNC(=O)C(O)(O)C(F)(F)F)Nc1ncc(-c2ccc(Br)cc2)s1`, the growth is 3.85% (active) in experiment [1]; -20.5% (active) in experiment [2]; 6.58% (active) in experiment [3]; -16.2% (active) in experiment [4]; 6.6% (active) in experiment [5]; -26.3% (active) in experiment [6]. Moreover, the growth is -54.6% (active) in experiment [7] and -67% (active) in experiment [8].
